# Results as given in PubChem BioAssay AID2726 (Broad Institute, 2010).
# This is one part of the list. Calls of active or inactive are those of the source.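 How the source made its calls: active means every replicate shows growth inhibition above 50%; inconclusive means at least half, but not all, replicates pass that cutoff; inactive means fewer than half of replicates pass it.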
# Assay: inhibitors of JMH597 bacterial growth – JMH597 strain, OD600 absorbance, counter-screen for AI-2 quorum sensing project, confirmation (AID 2726)
# Conditions: Vibrio harveyi JMH597 growth, 9 h, at 7.5 µM, active compounds read high, lacks LuxN and CqsS sensors
row,Compound,growth inhibition
1,COC(=O)c1ccc(SCc2ccccc2)nc1,13.9% (inactive)
2,COc1cccc(NC(=O)NCc2ccc(F)cc2)c1,-8.06% (inactive)
3,CCOc1ccc(/C=N/NC(N)=S)cc1,8.81% (inactive)
4,Cc1ccccc1NC(=O)CCOc1ccccc1,-12.9% (inactive)
5,Cc1cccc(CSc2ccc(-c3cccs3)nn2)c1,18.7% (inactive)
6,CC(CNc1ccc([N+](=O)[O-])cc1)NC(=O)c1ccccc1Br (configuration not stated),16.7% (inactive)
7,CN(Cc1cnccn1)C(=O)c1cc(COc2cccc(C(F)(F)F)c2)on1,4.24% (inactive)
8,COc1ccc(/C(N)=N/OC(=O)Cc2ccccc2)cc1,15.4% (inactive)
9,O=C1COc2ccc(S(=O)(=O)Nc3ccc(OC(F)(F)F)cc3)cc2N1,41.4% (inactive)
10,S=C(NCc1ccc(Cl)cc1)NC1CCCCC1,11.3% (inactive)
11,O=C(/C=C/c1ccc2c(c1)OCO2)NCc1ccc(F)cc1,4.99% (inactive)
12,Cc1cc(C(=O)OCC(=O)Nc2ccc(F)c(F)c2)c(C)o1,2.76% (inactive)
13,Cc1ccc(Oc2cnn(-c3ccccc3)c(=O)c2Br)cc1,-6.12% (inactive)
14,Cc1ccc(Cc2nc(-c3cccc(C)c3)no2)cc1,30.5% (inactive)
15,O=C(/C=C/c1ccc2c(c1)OCCO2)c1ccc(O)cc1,2.39% (inactive)
16,O=C(CCC(=O)c1cccs1)Nc1nc2ccccc2s1,-16.4% (inactive)

row,Compound,growth inhibition
1,O=C(c1cc(-c2cccc(O)c2)on1)N1CCc2ccccc2C1,14.2% (inactive)
2,Cc1ccsc1C(=O)OCC(=O)c1cc2ccccc2o1,32.2% (inactive)
3,CCOC(=O)c1nn(-c2cccc(C)c2)cc1C(=O)c1ccccc1,-8.39% (inactive)
4,CC(=O)c1cccc(OCc2cc(C(=O)NC(C)Cc3cccnc3)no2)c1 (configuration not stated),1.63% (inactive)
5,COC(=O)C1CCN(C(=O)c2ccc3oc(Cc4ccc(Cl)cc4)nc3c2)CC1,26.4% (inactive)
6,O=C(COc1ncnc2ccccc12)NC(=O)NCc1ccccc1,17.5% (inactive)
7,Cc1ccc(NC(=O)C2CC2c2ccccc2)cc1 (configuration not stated),-14.1% (inactive)
8,O=C(Nc1ccc(F)c(Cl)c1)C1CCN(S(=O)(=O)c2cccnc2)CC1,-9.31% (inactive)
9,Cc1ccccc1C(=O)Nc1ccc(N2CCCCCC2)cc1,25.5% (inactive)
10,O=C(Cn1cnc2ccccc2c1=O)Nc1cccc(S(=O)(=O)N2CCCCC2)c1,22.5% (inactive)
11,Cc1nn(CC(=O)Nc2ccc(F)cc2)c(=O)c2ccccc12,2.73% (inactive)
12,N/C(=N\OC(=O)CCc1ccccc1)c1cccnc1,3.39% (inactive)
13,CC(C)(C)c1ccc(OC2=CS(=O)(=O)c3ccccc32)cc1,31.5% (inactive)
14,Cc1cc(CN(C)C(=O)c2cc(COc3ccc(C)c(C)c3)on2)n[nH]1,25.5% (inactive)
15,O=C(COC(=O)C1CCCCC1)Nc1ccc([N+](=O)[O-])cc1,-6.27% (inactive)
16,Cc1ccc(NS(=O)(=O)c2ccc3c(c2)NC(=O)CO3)cc1,-1.97% (inactive)
